This note sets out measurements from PubChem BioAssay (NCI).

Test systems include NCI-H23 lung; NCI-H226 lung; NCI-H322M lung; HOP-62 NSCLC; NCI-H460 lung; HOP-92 NSCLC; NCI-H522 lung; A549/ATCC NSCLC; 786-0 renal; COLO 205 colon; DU-145 prostate; K-562 leukemia; MALME-3M melanoma; MDA-MB-231 breast; RXF 393 renal; SF-268 CNS; SF-295 CNS; SF-539 CNS; UACC-257 melanoma; M14 melanoma.
Holding throughout (experiment): NCI-60 one-dose screen, 48 h (100 = growth as untreated, 0 = no growth, -100 = all killed)
Holding throughout (conditions): 10 µM unless noted

Each structure is given as a SMILES string. The panel holds about 83,000 compounds, 20% with a hit somewhere; the sample as a whole holds those more often.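 Percent growth is the endpoint: 0 to 100 indicates growth inhibition (40 means 60% inhibition), 0 means no net growth, and negative values indicate cell death.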 Unmarked numbers belong to inactive results. Calls of active or inactive are those of the source. The calls were made as follows: active = growth percent below 10; inactive = the rest.

On to `Cc1nc2ccccc2c(/C=C/c2ccc(C(F)(F)F)cc2)c1C(=O)/C=C/c1ccccc1`, for which the growth in the assay on NCI-H23 lung is -12.9% (active); with NCI-H226 lung it was -0.692% (active); with NCI-H322M lung, 20.5%; in the assay on HOP-62 NSCLC, -34.8% (active); with NCI-H460 lung, -74.9% (active); in the assay with HOP-92 NSCLC, 16.5%. For the same compound, the growth in the assay with NCI-H522 lung is -61.9% (active); in the assay on A549/ATCC NSCLC, 6.27% (active); in the assay on 786-0 renal, -14.1% (active); in the assay on COLO 205 colon, -54.6% (active); with DU-145 prostate, -43.6% (active); in the assay on K-562 leukemia it was 4.16% (active). Moreover, the growth in the assay on MALME-3M melanoma is -65.2% (active); with MDA-MB-231 breast, -39.9% (active); with RXF 393 renal, -82.9% (active); in the assay on SF-268 CNS it was 33.4%; in the assay with SF-295 CNS it was -45.3% (active); in the assay with SF-539 CNS, -83.6% (active). Further, the growth with UACC-257 melanoma was -25.5% (active); in the assay with M14 melanoma, -25.9% (active).

With `C#CCOc1ccc2ncnc(Nc3cccc(NC(=O)CCl)c3)c2c1`, the growth is 73.5% in the assay on NCI-H23 lung; 88.3% in the assay with NCI-H226 lung; 92.1% in the assay on NCI-H322M lung; 93.2% with HOP-62 NSCLC; 49.2% in the assay on NCI-H460 lung; 85% in the assay on HOP-92 NSCLC. Besides, the growth was 38.9% in the assay on NCI-H522 lung; 67% in the assay with A549/ATCC NSCLC; 72.6% in the assay with 786-0 renal; 74% in the assay on DU-145 prostate; 55.2% in the assay with K-562 leukemia; 71.9% with MALME-3M melanoma. For the same compound, the growth with MDA-MB-231 breast was 73.7%; with RXF 393 renal, 79.6%; in the assay with SF-268 CNS, 60.6%; in the assay on SF-295 CNS, 106%; in the assay with SF-539 CNS, 84.4%; with UACC-257 melanoma, 80.3%. Besides, the growth in the assay on M14 melanoma is 77.1%.

With `COc1cc2ncnc(Nc3ccc(F)c(Cl)c3)c2cc1OCC(=O)N1CCN(c2ccc(F)cc2)CC1`, the growth is 97% in the assay on NCI-H23 lung; 96.3% with NCI-H226 lung; 36.5% in the assay with NCI-H322M lung; 95.2% in the assay on HOP-62 NSCLC; 101% with NCI-H460 lung; 87.9% in the assay with HOP-92 NSCLC. In addition, the growth was 72.2% with NCI-H522 lung; 79.7% with A549/ATCC NSCLC; 79% with 786-0 renal; 101% with COLO 205 colon; 60.5% with DU-145 prostate; 83.6% in the assay on K-562 leukemia. The growth in the assay with MALME-3M melanoma was 92.2%; with MDA-MB-231 breast, 79.3%; in the assay on RXF 393 renal, 103%; in the assay with SF-268 CNS it was 79.5%; in the assay on SF-295 CNS, 94.1%; with SF-539 CNS it was 100%. For the same compound, the growth in the assay with UACC-257 melanoma was 114%; with M14 melanoma it was 81.3%.

In the case of `O=C(CCCCCCCCC(=O)N/N=C\c1cc(Cl)ccc1O)N/N=C\c1cc(Cl)ccc1O`, the growth in the assay with NCI-H23 lung is 47.9%; in the assay on NCI-H226 lung it was 15.4%; in the assay on NCI-H322M lung it was 41.1%; in the assay on HOP-62 NSCLC, 30.7%; with NCI-H460 lung it was 7.22% (active); with HOP-92 NSCLC, 47.6%. Besides, the growth in the assay on NCI-H522 lung is 34.3%; in the assay with A549/ATCC NSCLC it was 38.2%; in the assay on 786-0 renal it was 16.3%; in the assay with COLO 205 colon, 36.9%; in the assay with DU-145 prostate, 30.5%; with K-562 leukemia, 23.7%. In addition, the growth is 37.6% with MALME-3M melanoma; 37% in the assay with MDA-MB-231 breast; 46.7% in the assay on RXF 393 renal; 28.3% in the assay with SF-268 CNS; 21.9% with SF-295 CNS; 15.6% in the assay on SF-539 CNS. Also, the results for the growth with UACC-257 melanoma and with M14 melanoma were 23.6% and 17.7%, respectively.

With `O=C1CCCc2nc3sc4c(=O)n(-c5ccccc5Cl)nnc4c3cc21`, the growth was 101% with NCI-H23 lung; 89.1% in the assay with NCI-H226 lung; 101% in the assay with NCI-H322M lung; 94.3% in the assay with HOP-62 NSCLC; 100% in the assay with NCI-H460 lung; 94.9% in the assay on HOP-92 NSCLC. The growth with NCI-H522 lung is 74.5%; in the assay with A549/ATCC NSCLC, 80%; in the assay on 786-0 renal, 86.6%; with COLO 205 colon, 105%; with DU-145 prostate, 111%; in the assay on K-562 leukemia, 102%. The growth in the assay with MALME-3M melanoma is 102%; in the assay on MDA-MB-231 breast it was 93.6%; in the assay on RXF 393 renal it was 91.2%; in the assay on SF-268 CNS, 103%; with SF-295 CNS it was 95.1%; with SF-539 CNS, 103%. The figures for the growth with UACC-257 melanoma and in the assay with M14 melanoma were 85.3% and 106%, respectively.

With `O=C(CCCCl)NNc1nccc(Nc2ccc(S(=O)(=O)Nc3ccncc3)cc2)n1`, the growth in the assay on NCI-H23 lung is 99.3%; in the assay on NCI-H226 lung, 104%; in the assay with NCI-H322M lung it was 102%; in the assay on HOP-62 NSCLC, 94.6%; in the assay on NCI-H460 lung it was 109%; with HOP-92 NSCLC it was 98.5%. The growth in the assay with NCI-H522 lung is 99.7%; in the assay with A549/ATCC NSCLC, 96.6%; in the assay with 786-0 renal, 95.2%; in the assay on COLO 205 colon it was 111%; in the assay with DU-145 prostate it was 103%; in the assay with K-562 leukemia, 111%. The growth with MALME-3M melanoma is 108%; in the assay on MDA-MB-231 breast it was 116%; in the assay with RXF 393 renal it was 117%; in the assay with SF-268 CNS, 95.9%; in the assay with SF-295 CNS, 96.7%; in the assay with SF-539 CNS, 102%. Moreover, the growth is 96.3% in the assay with UACC-257 melanoma and 97.7% in the assay on M14 melanoma.

On to `O=C(CCCCCCN1CC(=O)N2[C@@H](c3ccc(Cl)cc3)c3[nH]c4ccccc4c3C[C@H]2C1=O)NO`, for which the growth in the assay with NCI-H23 lung is 71.3%; in the assay with NCI-H226 lung, 90.2%; in the assay with NCI-H322M lung it was 70.3%; with HOP-62 NSCLC it was 66.4%; in the assay on NCI-H460 lung, 67.6%; with HOP-92 NSCLC it was 15.3%. The growth was 38.2% with NCI-H522 lung; 93.6% with A549/ATCC NSCLC; 83.9% in the assay on 786-0 renal; 75.3% in the assay on COLO 205 colon; 73.4% in the assay with DU-145 prostate; 29.7% with K-562 leukemia. For the same compound, the growth in the assay on MALME-3M melanoma was 37.2%; in the assay on MDA-MB-231 breast, 50.9%; in the assay with RXF 393 renal, 72.7%; with SF-268 CNS, 91.2%; in the assay with SF-295 CNS, 80.6%; in the assay on SF-539 CNS, 63.5%. Further, the growth is 79.7% with UACC-257 melanoma and 59% with M14 melanoma.
